Test results from the supplement of paper PMC11732987, “Enantioselective OTUD7B fragment discovery through chemoproteomics screening and high-throughput optimisation” (Communications Chemistry, 2025).

Legend:
Experiment in all cases: log2 ratio of Biotin-Ahx-Ub-VS probe labelling (fragment/DMSO); higher = less target engagement (more negative = stronger competition), active = hit call of the paper (q ≤ 0.05, log2 ratio ≤ -1)
Conditions in all cases: compound concentration: 200 uM; treatment time: 3 h
[1] = target: T1, USP42 (UniProt Q9H9J4)
T1 sequence (whole entry): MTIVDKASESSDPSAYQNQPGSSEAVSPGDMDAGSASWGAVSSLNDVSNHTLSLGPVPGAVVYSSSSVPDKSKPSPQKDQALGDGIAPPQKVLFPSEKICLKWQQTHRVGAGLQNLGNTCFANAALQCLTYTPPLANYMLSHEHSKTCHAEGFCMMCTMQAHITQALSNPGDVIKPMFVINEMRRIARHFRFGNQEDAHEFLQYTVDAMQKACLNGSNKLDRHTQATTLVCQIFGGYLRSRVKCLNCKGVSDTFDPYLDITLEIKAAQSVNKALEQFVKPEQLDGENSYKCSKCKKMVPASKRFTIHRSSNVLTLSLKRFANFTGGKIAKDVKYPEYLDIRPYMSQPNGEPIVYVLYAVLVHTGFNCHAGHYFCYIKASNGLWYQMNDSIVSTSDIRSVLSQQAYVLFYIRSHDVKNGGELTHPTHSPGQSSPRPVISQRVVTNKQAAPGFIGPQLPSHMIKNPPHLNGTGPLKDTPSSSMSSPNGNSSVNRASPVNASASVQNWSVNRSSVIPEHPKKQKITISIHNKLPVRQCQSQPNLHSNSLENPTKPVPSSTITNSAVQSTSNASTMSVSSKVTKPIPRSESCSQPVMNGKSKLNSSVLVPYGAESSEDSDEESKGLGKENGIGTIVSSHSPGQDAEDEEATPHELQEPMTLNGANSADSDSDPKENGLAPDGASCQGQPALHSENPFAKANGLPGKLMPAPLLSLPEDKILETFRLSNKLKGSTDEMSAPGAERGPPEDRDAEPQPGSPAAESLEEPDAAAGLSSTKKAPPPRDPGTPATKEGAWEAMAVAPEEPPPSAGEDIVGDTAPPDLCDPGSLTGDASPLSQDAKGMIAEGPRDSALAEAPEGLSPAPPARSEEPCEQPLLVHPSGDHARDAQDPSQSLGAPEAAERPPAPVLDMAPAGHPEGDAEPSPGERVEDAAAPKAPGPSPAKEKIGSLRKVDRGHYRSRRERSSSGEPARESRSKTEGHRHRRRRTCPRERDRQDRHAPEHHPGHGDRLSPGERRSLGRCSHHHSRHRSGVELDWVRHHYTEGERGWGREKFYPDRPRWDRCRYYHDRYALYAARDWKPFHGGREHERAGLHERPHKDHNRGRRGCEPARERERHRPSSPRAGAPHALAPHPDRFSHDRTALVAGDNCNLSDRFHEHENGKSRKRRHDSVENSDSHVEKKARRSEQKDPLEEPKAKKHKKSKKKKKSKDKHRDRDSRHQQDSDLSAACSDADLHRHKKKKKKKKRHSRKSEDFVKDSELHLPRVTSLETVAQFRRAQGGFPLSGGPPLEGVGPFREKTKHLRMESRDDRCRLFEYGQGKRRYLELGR
Procedure, shortened: (§1)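 Average log2 ratios of fragment over vehicle were obtained by unpaired t-test from global-median-normalised Spectronaut label-free quantities. Proteins with ≥2 unique peptides were included. HEK293T lysate (495 µg per sample) was treated in triplicate with fragment at 200 µM or vehicle for 3 h, then with Biotin-Ahx-Ub-VS at 0.5 µM final for 1 h, and labelled DUBs were NeutrAvidin-enriched and run by diaPASEF LC-MS/MS.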

[2] = target: USP46 (UniProt P62068)
Procedure, shortened: as §1

[3] = target: T2, USP47 (UniProt Q96K76)
T2 sequence (whole entry): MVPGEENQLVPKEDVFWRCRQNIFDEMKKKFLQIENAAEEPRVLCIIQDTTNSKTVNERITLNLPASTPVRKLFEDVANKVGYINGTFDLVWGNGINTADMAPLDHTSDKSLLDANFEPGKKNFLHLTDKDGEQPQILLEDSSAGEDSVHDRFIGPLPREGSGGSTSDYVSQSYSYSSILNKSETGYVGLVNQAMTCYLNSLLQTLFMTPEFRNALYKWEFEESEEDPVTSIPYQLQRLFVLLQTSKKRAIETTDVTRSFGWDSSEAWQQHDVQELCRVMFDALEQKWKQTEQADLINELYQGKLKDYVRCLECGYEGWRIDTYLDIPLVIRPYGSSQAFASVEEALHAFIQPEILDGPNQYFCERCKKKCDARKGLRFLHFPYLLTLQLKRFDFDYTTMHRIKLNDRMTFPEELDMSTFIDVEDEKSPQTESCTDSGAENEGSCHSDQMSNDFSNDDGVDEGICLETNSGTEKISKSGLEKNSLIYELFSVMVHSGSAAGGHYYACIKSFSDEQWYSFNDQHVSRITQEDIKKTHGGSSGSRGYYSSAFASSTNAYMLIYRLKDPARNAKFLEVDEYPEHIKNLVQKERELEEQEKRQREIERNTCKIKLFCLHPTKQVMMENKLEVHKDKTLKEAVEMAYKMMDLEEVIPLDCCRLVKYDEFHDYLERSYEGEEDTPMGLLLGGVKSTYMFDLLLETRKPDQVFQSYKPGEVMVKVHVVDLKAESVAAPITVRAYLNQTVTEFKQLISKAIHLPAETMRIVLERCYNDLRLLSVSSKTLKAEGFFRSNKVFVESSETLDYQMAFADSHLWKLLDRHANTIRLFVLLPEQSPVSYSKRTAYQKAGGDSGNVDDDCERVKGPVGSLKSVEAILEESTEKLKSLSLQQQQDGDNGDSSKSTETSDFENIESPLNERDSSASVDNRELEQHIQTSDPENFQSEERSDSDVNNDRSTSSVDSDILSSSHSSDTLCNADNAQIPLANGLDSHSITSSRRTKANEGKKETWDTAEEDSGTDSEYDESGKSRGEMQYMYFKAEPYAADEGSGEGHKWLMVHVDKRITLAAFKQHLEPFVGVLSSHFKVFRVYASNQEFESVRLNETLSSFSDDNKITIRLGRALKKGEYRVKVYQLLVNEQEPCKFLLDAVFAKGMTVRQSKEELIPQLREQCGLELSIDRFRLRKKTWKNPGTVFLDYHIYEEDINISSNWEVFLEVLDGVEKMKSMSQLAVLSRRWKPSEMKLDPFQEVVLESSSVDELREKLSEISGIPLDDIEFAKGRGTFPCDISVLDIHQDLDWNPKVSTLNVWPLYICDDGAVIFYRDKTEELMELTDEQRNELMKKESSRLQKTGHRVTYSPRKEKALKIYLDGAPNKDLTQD
Procedure, shortened: as §1

[4] = target: T3, USP48 (UniProt Q86UV5)
T3 sequence (whole entry): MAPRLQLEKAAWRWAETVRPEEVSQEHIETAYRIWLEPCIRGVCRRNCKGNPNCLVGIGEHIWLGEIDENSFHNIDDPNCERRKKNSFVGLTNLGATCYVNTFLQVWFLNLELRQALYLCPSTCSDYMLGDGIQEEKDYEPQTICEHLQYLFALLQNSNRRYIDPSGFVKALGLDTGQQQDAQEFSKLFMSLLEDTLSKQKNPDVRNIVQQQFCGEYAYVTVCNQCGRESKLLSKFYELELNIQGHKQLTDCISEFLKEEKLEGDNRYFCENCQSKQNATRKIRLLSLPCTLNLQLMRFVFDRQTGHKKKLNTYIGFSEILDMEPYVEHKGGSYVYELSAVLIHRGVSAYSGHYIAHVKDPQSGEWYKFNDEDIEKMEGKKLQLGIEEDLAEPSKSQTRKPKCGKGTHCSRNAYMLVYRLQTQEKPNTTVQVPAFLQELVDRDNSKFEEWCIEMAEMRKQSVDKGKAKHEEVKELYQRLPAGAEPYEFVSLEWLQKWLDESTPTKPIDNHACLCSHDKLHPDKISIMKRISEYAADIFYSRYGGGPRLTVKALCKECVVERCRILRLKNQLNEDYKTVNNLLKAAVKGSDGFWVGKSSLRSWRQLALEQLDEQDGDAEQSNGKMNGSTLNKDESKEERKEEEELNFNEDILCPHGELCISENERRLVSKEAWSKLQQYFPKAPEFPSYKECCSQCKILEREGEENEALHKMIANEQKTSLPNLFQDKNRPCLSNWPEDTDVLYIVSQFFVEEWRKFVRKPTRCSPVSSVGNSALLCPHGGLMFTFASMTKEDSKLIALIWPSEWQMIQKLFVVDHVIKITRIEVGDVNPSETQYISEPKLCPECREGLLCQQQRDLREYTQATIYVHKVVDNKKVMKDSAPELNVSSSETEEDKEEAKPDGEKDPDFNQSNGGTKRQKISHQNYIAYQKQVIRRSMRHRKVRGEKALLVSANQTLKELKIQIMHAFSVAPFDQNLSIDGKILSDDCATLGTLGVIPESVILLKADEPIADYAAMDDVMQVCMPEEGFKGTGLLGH
Procedure, shortened: as §1

[5] = target: T4, USP5 (UniProt P45974)
T4 sequence (whole entry): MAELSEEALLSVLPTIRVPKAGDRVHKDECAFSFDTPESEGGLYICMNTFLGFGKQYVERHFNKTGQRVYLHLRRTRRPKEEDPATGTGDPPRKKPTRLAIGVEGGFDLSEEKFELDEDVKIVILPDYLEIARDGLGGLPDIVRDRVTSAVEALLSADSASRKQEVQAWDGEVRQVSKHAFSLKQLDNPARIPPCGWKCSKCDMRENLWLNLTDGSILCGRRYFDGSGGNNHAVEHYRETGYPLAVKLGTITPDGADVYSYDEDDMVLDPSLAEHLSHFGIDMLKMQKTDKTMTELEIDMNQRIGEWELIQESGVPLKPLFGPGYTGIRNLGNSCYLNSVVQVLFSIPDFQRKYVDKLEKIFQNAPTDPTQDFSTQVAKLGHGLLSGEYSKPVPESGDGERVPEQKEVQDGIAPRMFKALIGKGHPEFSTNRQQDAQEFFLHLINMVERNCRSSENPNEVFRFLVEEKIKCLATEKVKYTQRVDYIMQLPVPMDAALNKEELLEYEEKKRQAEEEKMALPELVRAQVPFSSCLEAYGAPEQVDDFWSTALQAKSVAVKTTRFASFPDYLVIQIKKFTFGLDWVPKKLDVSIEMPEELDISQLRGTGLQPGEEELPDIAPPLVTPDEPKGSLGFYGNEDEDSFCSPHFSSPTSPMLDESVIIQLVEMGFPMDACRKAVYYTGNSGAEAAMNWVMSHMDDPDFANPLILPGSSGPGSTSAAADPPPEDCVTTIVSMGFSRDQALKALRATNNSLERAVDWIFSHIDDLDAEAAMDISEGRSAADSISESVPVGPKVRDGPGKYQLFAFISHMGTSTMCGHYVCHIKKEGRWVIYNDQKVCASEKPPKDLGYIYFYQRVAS
Procedure, shortened: as §1

[6] = target: USP54 (UniProt Q70EL1)
Procedure, shortened: as §1

[7] = target: USP7 (UniProt Q93009)
Procedure, shortened: as §1

[8] = target: T5, USP8 (UniProt P40818)
T5 sequence (whole entry): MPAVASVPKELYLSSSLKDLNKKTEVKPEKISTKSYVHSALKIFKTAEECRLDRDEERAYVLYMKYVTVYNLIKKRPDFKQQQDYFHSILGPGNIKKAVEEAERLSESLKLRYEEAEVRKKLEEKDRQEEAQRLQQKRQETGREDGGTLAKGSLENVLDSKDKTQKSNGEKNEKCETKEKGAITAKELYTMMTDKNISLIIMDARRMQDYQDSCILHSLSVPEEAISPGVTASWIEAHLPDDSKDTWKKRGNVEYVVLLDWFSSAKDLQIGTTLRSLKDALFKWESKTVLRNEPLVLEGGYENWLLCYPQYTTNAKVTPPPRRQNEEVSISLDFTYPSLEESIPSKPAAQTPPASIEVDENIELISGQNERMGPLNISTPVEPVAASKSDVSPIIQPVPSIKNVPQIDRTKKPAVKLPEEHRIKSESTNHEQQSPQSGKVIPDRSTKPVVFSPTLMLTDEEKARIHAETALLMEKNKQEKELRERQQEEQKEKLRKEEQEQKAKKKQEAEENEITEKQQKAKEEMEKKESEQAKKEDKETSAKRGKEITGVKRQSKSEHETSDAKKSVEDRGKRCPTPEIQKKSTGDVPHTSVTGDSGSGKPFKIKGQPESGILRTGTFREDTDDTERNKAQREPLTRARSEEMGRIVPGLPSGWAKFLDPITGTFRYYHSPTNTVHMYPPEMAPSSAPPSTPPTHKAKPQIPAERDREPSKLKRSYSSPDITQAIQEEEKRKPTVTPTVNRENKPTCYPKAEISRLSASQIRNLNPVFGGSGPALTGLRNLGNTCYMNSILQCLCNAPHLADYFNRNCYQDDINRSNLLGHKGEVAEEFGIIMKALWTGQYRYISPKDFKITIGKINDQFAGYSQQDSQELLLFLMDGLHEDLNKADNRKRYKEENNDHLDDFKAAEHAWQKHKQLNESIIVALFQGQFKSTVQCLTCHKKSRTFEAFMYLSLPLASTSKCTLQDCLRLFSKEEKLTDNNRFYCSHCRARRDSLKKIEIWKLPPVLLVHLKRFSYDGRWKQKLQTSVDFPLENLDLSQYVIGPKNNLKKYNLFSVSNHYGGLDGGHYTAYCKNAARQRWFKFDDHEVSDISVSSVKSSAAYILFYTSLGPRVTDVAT
Procedure, shortened: as §1

[9] = target: USP9X (UniProt Q93008)
Procedure, shortened: as §1

[10] = target: UniProt O00487
Procedure, shortened: as §1

Measured: log2 ratio of Biotin-Ahx-Ub-VS probe labelling

Sequence of UniProt O00487 (O00487 whole entry): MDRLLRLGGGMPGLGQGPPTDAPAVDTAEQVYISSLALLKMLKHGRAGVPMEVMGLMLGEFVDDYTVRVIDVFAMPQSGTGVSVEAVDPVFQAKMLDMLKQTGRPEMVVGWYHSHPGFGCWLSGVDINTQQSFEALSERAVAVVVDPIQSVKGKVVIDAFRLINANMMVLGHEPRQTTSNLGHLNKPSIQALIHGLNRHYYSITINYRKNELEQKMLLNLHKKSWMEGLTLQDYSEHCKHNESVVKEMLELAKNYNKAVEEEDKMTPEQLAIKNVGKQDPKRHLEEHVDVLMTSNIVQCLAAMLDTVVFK
Sequence of USP46 (P62068 whole entry): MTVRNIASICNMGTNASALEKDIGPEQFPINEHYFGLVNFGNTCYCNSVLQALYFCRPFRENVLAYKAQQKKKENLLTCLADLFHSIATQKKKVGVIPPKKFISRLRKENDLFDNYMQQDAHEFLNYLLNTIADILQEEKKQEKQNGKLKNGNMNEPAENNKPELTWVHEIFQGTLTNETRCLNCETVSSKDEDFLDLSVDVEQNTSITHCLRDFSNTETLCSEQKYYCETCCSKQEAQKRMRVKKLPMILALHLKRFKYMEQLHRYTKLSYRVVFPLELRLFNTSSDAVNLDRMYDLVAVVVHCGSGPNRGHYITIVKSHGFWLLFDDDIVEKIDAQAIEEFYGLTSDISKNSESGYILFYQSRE
Sequence of USP9X (Q93008 whole entry): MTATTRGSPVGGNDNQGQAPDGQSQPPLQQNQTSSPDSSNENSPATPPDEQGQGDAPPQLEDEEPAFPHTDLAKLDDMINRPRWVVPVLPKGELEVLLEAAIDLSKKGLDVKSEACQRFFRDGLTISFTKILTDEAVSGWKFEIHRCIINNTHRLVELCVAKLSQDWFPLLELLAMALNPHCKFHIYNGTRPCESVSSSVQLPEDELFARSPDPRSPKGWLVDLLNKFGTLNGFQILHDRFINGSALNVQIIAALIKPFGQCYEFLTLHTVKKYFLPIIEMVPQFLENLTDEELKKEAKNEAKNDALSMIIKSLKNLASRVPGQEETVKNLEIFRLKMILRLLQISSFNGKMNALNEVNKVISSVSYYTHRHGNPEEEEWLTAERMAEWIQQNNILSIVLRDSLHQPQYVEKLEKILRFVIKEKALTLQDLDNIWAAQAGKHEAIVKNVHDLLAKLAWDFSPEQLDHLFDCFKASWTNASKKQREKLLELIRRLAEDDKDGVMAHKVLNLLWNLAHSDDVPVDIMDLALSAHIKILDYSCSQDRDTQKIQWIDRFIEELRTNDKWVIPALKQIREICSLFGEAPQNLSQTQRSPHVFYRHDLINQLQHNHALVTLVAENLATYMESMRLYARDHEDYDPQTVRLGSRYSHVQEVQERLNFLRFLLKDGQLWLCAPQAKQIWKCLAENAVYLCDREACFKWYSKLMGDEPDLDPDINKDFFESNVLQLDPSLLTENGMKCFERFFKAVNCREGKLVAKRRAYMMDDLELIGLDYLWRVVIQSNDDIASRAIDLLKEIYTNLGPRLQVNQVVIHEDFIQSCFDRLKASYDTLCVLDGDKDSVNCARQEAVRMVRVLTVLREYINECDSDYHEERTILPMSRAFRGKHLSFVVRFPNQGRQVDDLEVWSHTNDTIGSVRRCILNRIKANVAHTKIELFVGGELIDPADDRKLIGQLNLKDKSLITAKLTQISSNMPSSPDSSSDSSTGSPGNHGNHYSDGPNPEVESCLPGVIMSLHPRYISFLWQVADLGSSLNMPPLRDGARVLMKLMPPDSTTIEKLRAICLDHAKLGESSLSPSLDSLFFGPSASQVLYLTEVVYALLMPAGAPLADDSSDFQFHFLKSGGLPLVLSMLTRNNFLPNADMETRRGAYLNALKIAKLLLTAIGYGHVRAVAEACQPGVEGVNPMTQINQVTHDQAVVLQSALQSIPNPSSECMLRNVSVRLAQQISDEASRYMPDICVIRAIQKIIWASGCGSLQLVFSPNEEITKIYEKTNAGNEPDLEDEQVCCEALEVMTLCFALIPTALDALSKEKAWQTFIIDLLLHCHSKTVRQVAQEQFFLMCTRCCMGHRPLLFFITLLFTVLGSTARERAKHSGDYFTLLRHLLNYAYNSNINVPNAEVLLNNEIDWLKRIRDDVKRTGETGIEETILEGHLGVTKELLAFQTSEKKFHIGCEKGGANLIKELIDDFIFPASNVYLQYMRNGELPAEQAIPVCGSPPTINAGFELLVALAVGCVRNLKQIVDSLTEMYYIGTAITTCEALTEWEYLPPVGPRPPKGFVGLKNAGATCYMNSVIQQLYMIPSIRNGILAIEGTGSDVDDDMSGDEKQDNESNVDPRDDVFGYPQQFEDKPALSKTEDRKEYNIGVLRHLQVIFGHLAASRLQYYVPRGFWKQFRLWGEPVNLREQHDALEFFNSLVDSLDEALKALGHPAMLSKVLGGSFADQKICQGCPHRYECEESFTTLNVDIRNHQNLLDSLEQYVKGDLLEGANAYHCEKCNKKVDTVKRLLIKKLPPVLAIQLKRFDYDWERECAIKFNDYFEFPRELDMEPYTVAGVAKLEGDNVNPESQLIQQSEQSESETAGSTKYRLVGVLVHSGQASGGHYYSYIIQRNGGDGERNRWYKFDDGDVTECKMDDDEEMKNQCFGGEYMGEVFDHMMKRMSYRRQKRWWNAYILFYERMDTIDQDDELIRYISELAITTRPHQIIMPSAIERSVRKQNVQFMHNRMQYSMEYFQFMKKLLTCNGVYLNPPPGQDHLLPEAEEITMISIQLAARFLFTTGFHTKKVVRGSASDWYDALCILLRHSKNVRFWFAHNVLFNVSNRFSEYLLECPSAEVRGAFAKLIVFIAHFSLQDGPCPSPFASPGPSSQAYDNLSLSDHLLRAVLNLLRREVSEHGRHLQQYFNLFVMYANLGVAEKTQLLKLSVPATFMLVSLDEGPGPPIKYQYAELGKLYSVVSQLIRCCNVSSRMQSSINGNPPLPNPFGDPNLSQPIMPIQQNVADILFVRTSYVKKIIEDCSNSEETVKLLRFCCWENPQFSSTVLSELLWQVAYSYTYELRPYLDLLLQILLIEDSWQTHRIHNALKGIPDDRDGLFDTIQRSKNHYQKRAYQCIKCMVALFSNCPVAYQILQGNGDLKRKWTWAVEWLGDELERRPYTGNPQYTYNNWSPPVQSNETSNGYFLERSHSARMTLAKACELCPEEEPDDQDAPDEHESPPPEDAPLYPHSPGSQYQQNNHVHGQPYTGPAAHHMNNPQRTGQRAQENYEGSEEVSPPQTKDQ
Sequence of USP7 (Q93009 whole entry, looked up): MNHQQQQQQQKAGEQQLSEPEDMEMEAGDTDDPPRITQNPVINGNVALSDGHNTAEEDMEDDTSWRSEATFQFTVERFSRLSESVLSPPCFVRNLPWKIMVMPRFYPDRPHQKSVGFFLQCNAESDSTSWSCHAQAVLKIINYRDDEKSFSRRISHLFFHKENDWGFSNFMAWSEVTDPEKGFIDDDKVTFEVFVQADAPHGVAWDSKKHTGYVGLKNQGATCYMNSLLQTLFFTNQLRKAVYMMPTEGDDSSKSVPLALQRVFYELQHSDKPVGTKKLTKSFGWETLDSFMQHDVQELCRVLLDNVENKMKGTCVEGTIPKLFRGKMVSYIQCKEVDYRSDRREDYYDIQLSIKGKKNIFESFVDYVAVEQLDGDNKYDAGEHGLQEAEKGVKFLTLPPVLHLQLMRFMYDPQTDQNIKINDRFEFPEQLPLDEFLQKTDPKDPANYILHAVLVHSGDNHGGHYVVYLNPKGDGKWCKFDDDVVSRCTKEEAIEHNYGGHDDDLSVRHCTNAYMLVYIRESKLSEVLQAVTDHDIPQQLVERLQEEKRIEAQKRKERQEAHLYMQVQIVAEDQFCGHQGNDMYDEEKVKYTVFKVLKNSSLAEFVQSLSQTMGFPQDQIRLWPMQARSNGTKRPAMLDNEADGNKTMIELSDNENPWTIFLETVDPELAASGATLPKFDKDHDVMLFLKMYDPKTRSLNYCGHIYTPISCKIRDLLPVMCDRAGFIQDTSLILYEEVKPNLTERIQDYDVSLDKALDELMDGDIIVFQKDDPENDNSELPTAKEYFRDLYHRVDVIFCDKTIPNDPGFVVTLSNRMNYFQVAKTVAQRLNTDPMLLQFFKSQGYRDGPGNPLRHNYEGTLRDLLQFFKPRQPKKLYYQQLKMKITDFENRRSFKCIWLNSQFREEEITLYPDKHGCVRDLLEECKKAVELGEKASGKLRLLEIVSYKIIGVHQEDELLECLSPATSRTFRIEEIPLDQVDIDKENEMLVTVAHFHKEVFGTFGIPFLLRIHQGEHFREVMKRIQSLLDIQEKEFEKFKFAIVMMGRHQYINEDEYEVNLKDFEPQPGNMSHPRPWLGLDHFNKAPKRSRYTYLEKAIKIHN

Cl.O=C(CCl)N1CCC(n2nc3ccccc3n2)CC1
inactive: [1] 0.181 | [2] -0.321 | [3] -0.894 | [4] -0.485 | [5] -0.467 | [6] -0.186 | [8] -0.518 | [9] -0.485 | [10] -0.114
active: [7] -1.88
